Screens (PubChem)
Only some compounds are listed: those with a hit (about 6% of all), similar ones and a draw of the others.
DRD3 antagonist = antagonists of human D3 dopamine receptor; D3R cells, DiscoveRx beta-arrestin luminescence, antagonist mode; hits give low values; max response, negative = inhibition, %; 360,000 compounds, 2.5% hits; in the data active = max response below about -50%; inconclusive = no clear call, values can overlap the other calls
Target sequence (P35462 whole entry, looked up): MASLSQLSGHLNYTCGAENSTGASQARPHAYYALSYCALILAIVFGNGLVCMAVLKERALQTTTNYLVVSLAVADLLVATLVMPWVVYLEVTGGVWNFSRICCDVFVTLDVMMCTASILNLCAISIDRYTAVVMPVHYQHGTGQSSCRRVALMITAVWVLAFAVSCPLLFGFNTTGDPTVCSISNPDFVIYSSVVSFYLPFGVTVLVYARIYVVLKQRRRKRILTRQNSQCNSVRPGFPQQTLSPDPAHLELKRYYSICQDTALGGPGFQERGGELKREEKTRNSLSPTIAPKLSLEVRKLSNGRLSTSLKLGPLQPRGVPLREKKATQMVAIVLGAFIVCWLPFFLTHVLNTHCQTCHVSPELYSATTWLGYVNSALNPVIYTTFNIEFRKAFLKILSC
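Cells plated overnight at 1500 cells/well, then exposed to library compounds with dopamine controls for 90 minutes at 37 degrees C. DiscoveRx reagent added for 30–60 minutes at room temperature; luminescence read, quantitative HTS format.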
DRD3 agonist = D3 dopamine receptor (human) agonism; P35462; D3R DiscoveRx beta-arrestin cells, luminescence, 90 min; max activation, %; 410,000 compounds, 0.58% hits; AID 652048; in the data active = max activation above about 30%
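Agonist-mode cell screen: cells plated at 1500/well and incubated overnight at 37 °C, then exposed to library compounds for 90 min at 37 °C. Detection reagent was added for 30–60 min at room temperature, and luminescence was read.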
D1 ag = agonists of human D1 dopamine receptor; HEK293 T-REx D1 cells, calcium flux, agonist mode; P21728; 360,000 compounds, 1% hits; activation, % at 2 µM; AID 504660; in the data active = activation above about 30%
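Tetracycline-induced HEK293 TREx D1 cells, force-coupled to calcium signalling, were dye-loaded with a no-wash calcium kit. Compound was pin-added after a 10 s baseline. Fluorescence was read kinetically at 1 cycle/s for 180 s, with calcium rises flagged as agonism.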
D1 PAM = enhances dopamine response at the human D1 receptor. AID 504651. 360,000 compounds, 0.036% hits. HEK293 TREx D1 cells, calcium flux, dopamine EC20 potentiation. potentiation, % at 10 µM; in the data active = potentiation above about 30%
D1 antag = human D1 dopamine receptor antagonism. activity change, negative = inhibition, % at 10 µM. P21728. HEK293 TREx D1 cells, calcium flux, dopamine EC80; hits give low values. 360,000 compounds, 3.2% hits. AID 504652; in the data active = activity change below about -30%
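Compound effects on dopamine-evoked calcium signalling were measured in tetracycline-induced HEK293 Trex D1 cells. Dopamine at EC80 followed a 180 s compound pre-read, and fluorescence was tracked kinetically for 180 s more.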
A number is an active result; i = inactive; ? = inconclusive; nt = no result given.

SMILES | DRD3 antagonist | DRD3 agonist | D1 ag | D1 PAM | D1 antag
COc1ccc(NC(=O)N2CCCCCC2)cc1 | i | i | i | i | -37
Cc1ccc(C(C)C)c(OCC(O)CN2CCc3ccccc3C2)c1 (centres undefined) | ? | i | i | i | i
CCOc1ccc(S(=O)(=O)n2nnc3ccccc32)cc1C | i | i | i | i | i
Clc1c(-c2nnc3n2CCC3)sc2ccccc12 | i | i | i | i | i
COc1ccc(CCNC(=O)c2ccc3c(c2)N(Cc2ccccc2Cl)C(=O)c2ccccc2S3)cc1OC | nt | i | i | i | i
O=C(Nc1cccc(Cl)c1)N(CCN1CCOCC1)Cc1cccc(Cl)c1 | ? | i | 48 | i | -38
CC(C)C(=O)NC(=S)Nc1ccc(CN2CCOCC2)cc1 | i | i | i | i | i
COc1cc(/C=N/N2CCCCC2)cc([N+](=O)[O-])c1O | -65 | i | i | i | i
CC(C)(C)c1nnc(NS(=O)(=O)c2ccccc2)s1 | nt | i | nt | nt | nt
Cc1ccc(OCCCCNC2CCCC(C)C2C)c(C)c1 (centres undefined) | i | i | 42 | i | i
NC(=O)c1nn2c(C(F)(F)F)cc(-c3ccc(Br)cc3)nc2c1Cl | nt | i | i | i | i
COc1cc(OC)cc(C(=O)Nc2ccc(C(=O)c3ccncc3)cc2)c1 | i | i | i | i | -38
O=C(COc1cccc(F)c1)NNC(=O)Cc1ccc(S(=O)(=O)N2CCOCC2)s1 | i | i | i | i | i
CSc1ccc(C2NC(=O)c3c(sc4c3CCN(C)C4)N2)cc1 (centres undefined) | ? | i | 34 | nt | i
CC(=O)c1c(C)[nH]c(C(=O)Nc2ccc(Cl)cc2)c1C | i | i | 33.0 | i | -63.1
CCc1ccc(Oc2c(C(F)(F)F)oc3c(CN4CCC(C)CC4)c(O)ccc3c2=O)cc1 | nt | i | i | i | i
COc1ccc(CNc2oc(/C=C/c3cc(OC)c(OC)c(OC)c3)nc2C#N)cc1 | nt | i | 39.8 | i | i
Cc1ccc(N2CCN(CC(O)COc3ccc([N+](=O)[O-])cc3)CC2)cc1 (centres undefined) | i | i | i | i | i
COc1cc(CNCc2ccccc2)cc(Cl)c1OC | i | i | i | i | i
Cc1ccc(/C=C/c2onc(C)c2S(=O)(=O)N2CCC(C(=O)NCc3ccc(N(C)C)cc3)CC2)cc1 | nt | i | i | i | i
COc1ccc(S(=O)(=O)NCCc2sc(-c3cccnc3)nc2C)c(F)c1 | nt | i | i | i | i
O=C1CCCC2=C1C(c1ccc(O)cc1)c1c(ccc3ccccc13)N2 (centres undefined) | i | i | i | i | -53
CCOc1ccc2nc(N3CCN(C(=O)c4ccco4)CC3)sc2c1 | nt | i | i | i | nt
COc1ccccc1NS(=O)(=O)c1cccc(NC(=O)Nc2cccc(Cl)c2)c1 | i | i | i | i | -38.9
COc1ccc2oc3cc(C)[n+]([O-])c(-c4ccc(C)cc4)c3c2c1 | i | i | i | i | i
SMILES | DRD3 antagonist | DRD3 agonist | D1 ag | D1 PAM | D1 antag
O=C(COC(=O)Cc1ccc(Cl)cc1)NCCc1ccccc1 | i | i | i | nt | i
CCc1nc2nc(C)c(NS(=O)(=O)c3ccc(C(C)(C)C)cc3)c(=O)n2[nH]1 | nt | i | i | i | -72
O=C(CC1(O)C(=O)N(CCc2ccccc2)c2ccc(Br)cc21)c1ccc(F)cc1 (centres undefined) | nt | i | i | i | i
CN(C)S(=O)(=O)c1ccc2c(c1)N(CC(=O)N1CCN(c3ccccc3F)CC1)CCS2 | nt | i | i | i | i
Cc1ccc(CNC(=O)COC(=O)c2ccc(S(=O)(=O)N3CCCC3)cc2)cc1 | i | i | i | i | -30
COc1ccc(-c2cn3nc(SCC(=O)Nc4ccc(C)c(Cl)c4)ccc3n2)cc1 | nt | i | i | i | i
COCCN(Cc1ccccc1)C(=S)Nc1ccc(Cl)cc1 | i | i | i | i | -36
CCS(=O)(=O)N1CCC(C(=O)NCC2CCCO2)CC1 (centres undefined) | i | i | i | i | -36
Cc1cccc(C)c1NC(=O)Cn1c(=O)n(Cc2ccc3c(c2)OCO3)c(=O)c2oc3ccccc3c21 | nt | i | i | i | i
CSc1cccc(NC(=S)N(CCC(C)C)C(C)c2ccncc2)c1 (centres undefined) | ? | i | i | i | -34.0
COc1ccc(/C=C/c2nc(C#N)c(NCc3ccc(C)cc3)o2)cc1OC | nt | i | i | i | i
N#Cc1c(SCc2ccccc2)sc(C(=O)c2ccccc2)c1N | i | i | i | i | -49
Cc1ccc(C(=O)NC(=S)Nc2ccccc2C(F)(F)F)cc1C | -80.4 | i | i | i | i
Cc1ccc(-n2ncc(C(=O)Nc3ccc4c(c3)OCCO4)c2C2CCN(C(=O)OC(C)(C)C)CC2)cc1C | nt | i | i | i | i
Cc1ccc(CCNC(=O)Cn2c(-c3cccs3)cc3ccccc32)cc1 | nt | i | i | i | i
CC(=O)c1cccc(-n2c(=O)c3c4c(sc3n(Cc3ccccc3Cl)c2=O)CN(C(C)=O)CC4)c1 | nt | i | i | i | i
C/C(=N\NC(=O)c1ccc(Cl)cc1)c1cccc(NC(=O)c2cccnc2)c1 | i | i | i | i | i
Cc1cccc(NC(=O)C2COc3ccccc3O2)c1 (centres undefined) | i | i | i | i | -32
O=C(NCc1ccco1)/C(=C\c1ccccc1)NC(=O)c1ccccc1 | i | i | i | nt | i
CC(C)=CCN1CCN(C/C(Cl)=C/c2ccccc2)CC1CCO (centres undefined) | -63 | i | i | i | i
N#CC1CC(c2ccccc2)Nc2cc(Cl)ccc2N1 (centres undefined) | i | i | i | i | -90
O=C(NCCc1c[nH]c2ccccc12)C(=O)NCC(c1ccco1)N1CCN(c2ccccc2)CC1 (centres undefined) | i | 41 | i | i | i
COc1ccc(C[C@H]2CN3C(=NC[C@@H]3C(C)C)N2C[C@H](C)NC(=O)c2ccc(C)c(Br)c2)cc1 | -75.6 | i | i | i | i
Cc1ccc(C(=O)COC(=O)C(CC(C)C)NC(=O)C2CCC(C)CC2)cc1 (centres undefined) | nt | i | i | i | i
COc1ccc(/C=C2/SC(=S)N(NS(=O)(=O)c3ccc(C)cc3)C2=O)cc1 | i | i | i | nt | -47.4
CC(=O)Nc1ccc(NC(=O)CCc2c(C)nc3c(c(C)nn3-c3ccccc3)c2C)cc1 | nt | i | i | i | i
O=C(C1=C[C@@H](c2ccccc2)C[C@@H](OCCCCO)O1)N1CCOCC1 | i | i | i | i | -37
